The supplement of paper PMC9694430

What was measured:
Experiment in all cases: thermal shift delta Tm vs DMSO control; higher = stronger stabilization (binding)
Conditions in all cases: 12.5 µM; protein concentration 2 µM
[1] = system: LOC_OS02G45750-cb003
Method in brief: (§1)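 Rice kinase domain constructs, made in E. coli and purified, were placed in 96-well plates at 2 μM in 19.5 μl of 100 mM potassium phosphate pH 7.5, 150 mM NaCl, 10% glycerol and 5 × SYPRO Orange, with compound in DMSO. A temperature ramp from 25°C to 95°C at 0.05°C/s was used for differential scanning fluorimetry. The melting temperature shift is a triplicate mean compared with DMSO-only protein, derived from Boltzmann fits.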

[2] = system: LOC_OS02G54510-cb004
Method in brief: as §1

[3] = system: LOC_OS03G04050-cb001
Method in brief: as §1

[4] = system: LOC_OS03G12390-cb001
Method in brief: as §1

[5] = system: LOC_OS03G27990-cb004
Method in brief: as §1

[6] = system: LOC_OS03G50450-cb001
Method in brief: as §1

[7] = system: LOC_OS03G50810-cb003
Method in brief: as §1

[8] = system: LOC_OS04G35114-cb001
Method in brief: as §1

[9] = system: T1, LOC_OS04G38480-cb003
T1 sequence (whole entry): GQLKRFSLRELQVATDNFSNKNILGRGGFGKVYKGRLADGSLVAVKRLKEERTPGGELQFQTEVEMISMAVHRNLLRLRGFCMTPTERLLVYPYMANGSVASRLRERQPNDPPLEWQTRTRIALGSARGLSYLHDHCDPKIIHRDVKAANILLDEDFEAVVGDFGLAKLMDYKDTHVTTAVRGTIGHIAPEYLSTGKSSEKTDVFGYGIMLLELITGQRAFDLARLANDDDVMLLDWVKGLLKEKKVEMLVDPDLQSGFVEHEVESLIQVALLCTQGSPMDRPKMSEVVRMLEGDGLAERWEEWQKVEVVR
Method in brief: as §1

[10] = system: T2, LOC_OS04G41100-cb001
T2 sequence (whole entry): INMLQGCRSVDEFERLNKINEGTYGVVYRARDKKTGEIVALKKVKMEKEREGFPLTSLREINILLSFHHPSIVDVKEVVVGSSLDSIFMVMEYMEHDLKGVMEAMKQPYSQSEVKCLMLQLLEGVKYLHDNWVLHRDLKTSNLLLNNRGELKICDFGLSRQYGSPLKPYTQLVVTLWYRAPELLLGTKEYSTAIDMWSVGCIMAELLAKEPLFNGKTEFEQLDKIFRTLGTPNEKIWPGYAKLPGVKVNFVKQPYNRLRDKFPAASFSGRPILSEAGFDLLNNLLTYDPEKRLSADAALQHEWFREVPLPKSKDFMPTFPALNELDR
Method in brief: as §1

[11] = system: LOC_OS04G57630-cb004
Method in brief: as §1

[12] = system: LOC_OS05G07850-cb002
Method in brief: as §1

[13] = system: LOC_OS05G16824-cb004
Method in brief: as §1

[14] = system: LOC_OS05G28520-cb001
Method in brief: as §1

[15] = system: LOC_OS05G30820-cb001
Method in brief: as §1

[16] = system: LOC_OS05G43570-cb004
Method in brief: as §1

[17] = system: LOC_OS06G16330-cb003
Chain of LOC_OS06G16330-cb003 (as listed by the source): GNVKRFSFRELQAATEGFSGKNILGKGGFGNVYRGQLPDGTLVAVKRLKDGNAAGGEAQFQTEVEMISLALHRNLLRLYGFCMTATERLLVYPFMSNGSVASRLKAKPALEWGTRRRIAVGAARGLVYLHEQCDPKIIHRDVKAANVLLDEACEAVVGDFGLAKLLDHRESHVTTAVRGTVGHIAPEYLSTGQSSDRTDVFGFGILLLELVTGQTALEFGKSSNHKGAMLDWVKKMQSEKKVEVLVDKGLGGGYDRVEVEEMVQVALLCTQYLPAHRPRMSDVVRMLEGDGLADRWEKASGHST
Method in brief: as §1

[18] = system: T3, LOC_OS06G22820-cb001
T3 sequence (whole entry): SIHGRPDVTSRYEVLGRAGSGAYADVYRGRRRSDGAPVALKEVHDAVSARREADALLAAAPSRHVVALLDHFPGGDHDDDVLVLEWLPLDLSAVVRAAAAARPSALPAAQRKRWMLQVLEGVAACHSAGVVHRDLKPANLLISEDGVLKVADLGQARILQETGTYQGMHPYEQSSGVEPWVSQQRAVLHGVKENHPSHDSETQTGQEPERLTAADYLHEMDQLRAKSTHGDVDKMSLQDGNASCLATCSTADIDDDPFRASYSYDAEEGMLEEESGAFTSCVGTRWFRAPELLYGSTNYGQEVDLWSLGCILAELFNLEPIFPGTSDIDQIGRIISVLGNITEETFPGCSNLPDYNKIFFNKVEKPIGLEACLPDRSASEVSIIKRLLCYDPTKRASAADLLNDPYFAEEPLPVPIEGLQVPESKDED
Method in brief: as §1

[19] = system: LOC_OS07G06570-cb004
Method in brief: as §1

[20] = system: LOC_OS07G07230-cb001
Method in brief: as §1
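Note: purified Escherichia coli-expressed rice kinase domain construct.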

SMILES | thermal shift delta Tm [1] | thermal shift delta Tm [2] | thermal shift delta Tm [3] | thermal shift delta Tm [4] | thermal shift delta Tm [5] | thermal shift delta Tm [6] | thermal shift delta Tm [7] | thermal shift delta Tm [8] | thermal shift delta Tm [9] | thermal shift delta Tm [10] | thermal shift delta Tm [11] | thermal shift delta Tm [12] | thermal shift delta Tm [13] | thermal shift delta Tm [14] | thermal shift delta Tm [15] | thermal shift delta Tm [16] | thermal shift delta Tm [17] | thermal shift delta Tm [18] | thermal shift delta Tm [19] | thermal shift delta Tm [20]
COc1cc2nccc(Oc3ccc(NC(=O)c4cn(C(C)C)c(=O)n(-c5ccc(F)cc5)c4=O)cc3F)c2cc1OC | 1.35 °C | 0.3 °C | 0.61 °C | 0.23 °C | 0.52 °C | 0.71 °C | 1.15 °C | 0.49 °C | 3.7 °C | 0.44 °C | 0.32 °C | 11.1 °C | 2.27 °C | 0.34 °C | -0.01 °C | 0.27 °C | 8.48 °C | 0.89 °C | 1.78 °C | 0.22 °C
CCCCCCCCCCCCCCCCn1cc[n+](Cc2ccccc2)c1C | -1.15 °C | -1.83 °C | -4.41 °C | -3.77 °C | 0.11 °C | -1.25 °C | -4.07 °C | -2.5 °C | -5.2 °C | -1.35 °C | -3.77 °C | 0.19 °C | – | -2.62 °C | -1.41 °C | -3.26 °C | -4.53 °C | -0.65 °C | -1.18 °C | -0.82 °C
CCNC(=O)Nc1ccc(-c2nc3c(c(N4CCOC[C@@H]4C)n2)CCN(C2COC2)C3)cc1 | 1.07 °C | 0.26 °C | 0.61 °C | -0.06 °C | 0.78 °C | 0.68 °C | 0.23 °C | 0.56 °C | -0.03 °C | 0.46 °C | 0.05 °C | 0.56 °C | -1.52 °C | 0 °C | 0.54 °C | 0.3 °C | 0.18 °C | 0.27 °C | 1.06 °C | 0.66 °C
Cn1sc(=O)n(Cc2ccccc2)c1=O | -1.04 °C | -2 °C | -0.78 °C | -3.39 °C | -9.72 °C | -0.11 °C | -3.78 °C | 0.63 °C | 1.35 °C | 0.43 °C | -1.01 °C | -2.47 °C | 4.99 °C | 1.84 °C | 0.45 °C | 0.04 °C | – | 0.72 °C | 0.43 °C | -0.42 °C
C=CC(=O)N[C@H]1CCOC[C@H]1Nc1ncc2cc(-c3c(Cl)c(OC)cc(OC)c3Cl)ccc2n1 | 1.19 °C | -0.3 °C | 0.08 °C | -0.37 °C | -0.08 °C | 0.02 °C | -0.2 °C | 0.09 °C | 0.04 °C | 0.17 °C | 0.02 °C | 0.63 °C | – | 0.07 °C | 0 °C | -0.08 °C | -0.57 °C | 0.4 °C | 0.52 °C | 0.76 °C
